Experimental data taken from the supplement of paper PMC4894684.
Values joined by “and” are separate entries in the source; they are usually repeats but may differ in a detail not shown here. Equal values may be shown once. Where a name gives a salt, the structure may show the parent alone. ± gives the standard deviation of the averaged measurements. In all, about 1,000 compounds went through this assay and about 15 (2%) showed an effect of 50% or more. The list comes from a sample in which strong results are over-represented; it also holds similar structures and randomly drawn compounds.

test system: HFF; assay: uninfected host cell viability relative to vehicle control; higher = less host cell toxicity; settings: 5 µM; 72 h; oxygen 21 %

SMILES	uninfected host cell viability
N[C@@H](CSS(=O)(=O)O)C(=O)O [S-Sulfo-L-cysteine sodium salt]	99.5 ± 1.1%
CN(C)CCCSC(=N)N [Dimaprit dihydrochloride]	95.8 ± 1.1%
NC(=O)N/N=C/c1ccc(Oc2ccc(F)cc2)cc1	87.6 ± 3.6%
CCn1c(=O)[nH]c2ccccc21	95.8 ± 5.6%
O=C(c1ccc(Nc2nccc(-c3cc4ccccc4s3)n2)cc1)N1CCC(N2CCCC2)CC1	14.9 ± 0.68%
CC1(C)CCC(C)(C)c2cc(C3(c4ccc(C(=O)O)cc4)OCCO3)ccc21	93.1 ± 2.3%
COCCOC(=O)C1=C(C)NC(C)=C(C(=O)OC/C=C/c2ccccc2)C1c1cccc([N+](=O)[O-])c1 (centres undefined) [Cilnidipine]	85.8 ± 2.8%
C=C1/C(=C\C=C2/CCC[C@]3(C)[C@@H]([C@H](C)/C=C/[C@@H](O)C4CC4)CC[C@@H]23)C[C@@H](O)C[C@@H]1O [Calcipotriol]	83.9 ± 3.1%
O=S(=O)(c1cccc2cnccc12)N1CCCNCC1 [Fasudil hydrochloride]	90.57 ± 0.53%
CCCCC/N=c1\ccn(Cc2ccccc2)c2ccccc12	83.1 ± 2.5%
OC(CN1CCC(Cc2ccc(F)cc2)CC1)c1ccc(Cl)cc1 (centres undefined) [Eliprodil]	88.9 ± 1.1%
CN(N=O)C(=O)N[C@@H](C=O)[C@@H](O)[C@H](O)[C@H](O)CO [Streptozocin]	86.9 ± 5.4%
FC(F)(F)c1cccc(-c2noc(-c3cc(-c4ccccc4)c(C(F)(F)F)s3)n2)c1	90.4 ± 2.4%
CCc1ccc(OCc2ccccc2C(=O)Nc2ccc3nc(C)cc(N)c3c2)cc1	15 ± 0.61%
COc1ccccc1C1(O)CCN(CCCn2c3ccccc3c3ccccc32)CC1 [NNC 05-2090 hydrochloride]	81.9 ± 1.6%
O=C1C(Cl)=C(NCCN2CCOCC2)C(=O)c2ncccc21	34.44 ± 0.16%
CCOC(=O)[C@@H](C)Oc1cccc2c(=O)n(CC(=O)Nc3ccc4c(c3)OCCO4)ccc12	84.7 ± 0.99%
N[C@@H](Cn1ccc(=O)n(Cc2ccccc2C(=O)O)c1=O)C(=O)O	84.8% and 85.7%
O=C(Nc1cc(C(F)(F)F)cc(C(F)(F)F)c1)c1cc(Cl)ccc1O	46.8 ± 2.5%
NC(=O)c1ccc(-c2nc(-c3ccccn3)c(-c3ccc4c(c3)OCO4)[nH]2)cc1	92.28 ± 0.26%
O=[N+]([O-])c1cc(Cl)ccc1S(=O)(=O)N1CCN(Cc2ccccc2)CC1	98.8 ± 3.2%
COc1ccc([C@@H]2CNC(=O)C2)cc1OC1CCCC1 [(R)-(-)-Rolipram]	82.9 ± 1%
N[C@@H](Cc1cc(CP(=O)(O)O)cc(-c2ccccc2Cl)c1)C(=O)O	88.9 ± 6%
NC(C(=O)O)c1ccc(C(=O)O)c(C(=O)O)c1 (centres undefined)	83.7 ± 3.5%
COc1cc(NC(=O)c2ccccn2)ccc1Cl	95.9 ± 2.8%

SMILES	uninfected host cell viability
NC(=O)N1c2ccccc2CC(O)c2ccccc21 (centres undefined) [Licarbazepine]	86.1 ± 1.1%
c1cc2c3c(c1)c1c(n3CCNC2)CCCC1 [WAY 629 hydrochloride]	89.6 ± 5.6%
CCCCCCCCCCCC1=C(O)C(=O)C=C(O)C1=O [Embelin]	83.69 ± 0.49%
Nc1nc(-c2ccc(Cl)c(Cl)c2)c(-c2ccncc2)s1 [CGH 2466 dihydrochloride]	87.4 ± 1.5%
Cc1c(C(=O)NN2CCOCC2)nn(-c2ccc(Cl)cc2Cl)c1-c1ccc(I)cc1	90.8 ± 2.4%
Nc1nc2c(nc(Br)n2[C@@H]2O[C@@H]3COP(=O)(O)O[C@H]3[C@H]2O)c(=O)[nH]1 [8-Bromo-cGMP, sodium salt]	89.8 ± 1.7%
CCOC(=O)c1ccc(OC(=O)CCCCCNC(=N)N)cc1 [Gabexate mesylate]	89.8 ± 11%
CCS(=O)(=O)N(C)[C@H]1c2cc(C#N)ccc2OC(C)(C)[C@@H]1O (racemic) [Chromanol 293B]	91.3 ± 6.7%
CC(C)[C@H](NS(=O)(=O)c1ccc(-c2ccc(Br)cc2)cc1)C(=O)O	87.2 ± 2.2%
Cc1ccc(/C=C2\CNC/C(=C\c3ccc(C)cc3)C2=O)cc1	34.4 ± 5.5%
O=C(NC(NC(=S)Nc1ccc(F)c([N+](=O)[O-])c1)C(Cl)(Cl)Cl)C(c1ccccc1)c1ccccc1 (centres undefined)	86.1 ± 11%
N[C@@H](CC(=O)Nc1ccc(Oc2cc(F)c(F)cc2Br)cc1)C(=O)O	95 ± 0.96%
Nc1ccc(-c2cccc3c(=O)cc(N4CCOCC4)oc23)cc1	77 ± 0.83%
c1nc(CC2CCNCC2)c[nH]1 [Immepip dihydrobromide]	81.5 ± 3.3%
CCN(CC)c1ccc(/C=N/NC(=O)c2ccc(O)cc2)cc1	86.7 ± 5.1%
Cc1ccccc1N1CCN(S(=O)(=O)C[C@]23CC[C@H](C[C@@H]2NC(=O)[C@@H](N)CCS(C)(=O)=O)C3(C)C)CC1 [L-368,899 hydrochloride]	87.07 ± 0.83%
OC1CCC(Nc2nc(-c3ccccc3)nc3[nH]ccc23)CC1 (centres undefined)	85.37 ± 0.31%
O=C1CC2(CCCC2)CC(=O)N1CCNCC1COc2ccccc2O1 (centres undefined)	85.64 ± 0.64%
COc1ccc(-c2nc(C(=O)N3CCN(C)CC3)sc2-c2ccc(OC)cc2)cc1	81.4 ± 4.7%
O=C1NC(=O)c2cc(Nc3ccccc3)c(Nc3ccccc3)cc21	93.23 ± 0.27%
CCCCCCCCCCCCCCCC(=O)O[C@H](CC(=O)O)C[N+](C)(C)C (racemic) [(±)-Palmitoylcarnitine chloride]	89.8 ± 4.6%
CCN(CC)CCCCC1CCN(CC(=O)N2c3ccccc3C(=O)Nc3cccnc32)CC1	89.2 ± 4.3%
CC[N+](C)(CC)CC(=O)Nc1c(C)cccc1C [N-Methyllidocaine iodide]	87.9 ± 3.1%
COc1ccc(-c2nc(-c3ccc(-c4cccc(Cl)c4)o3)[nH]c2-c2ccc(OC)cc2)cc1 [Neurodazine]	80.3 ± 5.1%
